For five compounds, AC50 and outcome results are on record in PubChem BioAssay (EPA / NIEHS).

Where “and” joins values, the source holds several entries; their conditions need not be identical. Identical values can stand only once. More than one record can exist for a structure, and the calls need not agree. Calls of active or inactive are those of the source. The calls were made as follows: active = hit-call score of the fitted dose curve at least 0.9, where 1 is the maximum; inactive = score below 0.9.

Assay [1] is described as follows: APR_HepG2_P-H2AX_72hr: Apredica 72-hour HepG2 Assay for H2AX Phosphorylation (AID 2282916).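 Also: phospho-histone H2A.x immunostain intensity per cell marking DNA damage.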 Particulars: imaging, actives raise or lower the signal. The method in brief: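 Phospho-H2A.x imaging endpoint in HepG2 after 72 hr compound exposure (0.39–200 uM, duplicate wells). Activity derived by bidirectional curve fitting with DMSO as baseline.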
Assay [2] in a line: APR_HepG2_MitoMembPot_72hr: Apredica 72-hour HepG2 Assay for Mitochondrial Membrane Potential (AID 2282917). Particulars: imaging, actives raise or lower the signal. The method, boiled down:
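HepG2 cells dosed 72 hr with compound at 0.39–200 uM in duplicate, 0.5% v/v DMSO final. Mitochondria stained with 250 nM MitoTracker Red CMXRos for 30 min before formaldehyde fixation, imaged by high-content fluorescence; bidirectional fit versus DMSO.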

Assay [3] can be described thus: APR_HepG2_MitoticArrest_72hr: Apredica 72-hour HepG2 Assay for Mitotic Arrest (AID 2282918). As to conditions: high-content imaging, actives raise or lower the signal. The method, boiled down:
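Using high-content imaging of fixed HepG2 cells, phospho-histone H3 signal was measured following a 72 hr incubation with ten-point compound dilutions up to 200 uM. DMSO served as the negative control and baseline for bidirectional curve fitting.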

Assay [4] can be described thus: APR_HepG2_MicrotubuleCSK_72hr: Apredica 72-hour HepG2 Assay for Microtubule CSK Stabilty (AID 2282919). As to conditions: HepG2 microtubule cytoskeleton, high-content imaging, actives raise or lower the signal. The method in brief: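 HepG2, 72 hr cmpd exposure, 0.39–200 uM (10 pts, duplicate), 0.5% DMSO. 3.7% formaldehyde fix, 0.5% Triton perm, anti-alpha-tubulin/Cy5 plus Hoechst. HCS fluorescence intensity; bidirectional fit vs DMSO baseline; taxol as positive control.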

Assay [5] in a line: APR_HepG2_P-H2AX_24hr: Apredica 24-hour HepG2 Assay for H2AX Phosphorylation (AID 2282920). Particulars: high-content imaging, actives raise or lower the signal. The method in brief: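 Human HepG2 liver cells, treated 24 hr with test chemicals (0.39–200 uM, final DMSO 0.5% v/v), are fixed and co-stained for phospho-H2A.x and c-Jun with Hoechst. Imaged intensity is fitted in both directions against DMSO controls.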

Assay [6] can be described thus: APR_HepG2_StressKinase_72hr: Apredica 72-hour HepG2 Assay for Stress Kinase (AID 2282921). Particulars: HepG2 stress kinase (phospho-c-Jun) imaging, actives raise or lower the signal. The method, boiled down: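 Stress kinase signal reflects nuclear phospho-c-Jun staining in fixed, permeabilized cells exposed 72 h to compound at 0.39–200 uM; DMSO-normalized, fitted for increases or decreases.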

Assay [7] in a line: APR_HepG2_StressKinase_24hr: Apredica 24-hour HepG2 Assay for Stress Kinase (AID 2282922). As to conditions: HepG2 stress kinase (phospho-c-Jun) imaging, actives raise or lower the signal. The method in brief: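 Read-out: phospho-c-Jun immunofluorescence (Cy3 secondary) quantified by high-content imaging at 20x, nuclei defined by Hoechst 33342. Human HepG2 liver cells dosed 24 hr, 0.39–200 uM, DMSO 0.5% v/v; gain or loss of signal fitted relative to DMSO.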

Assay [8] in a line: APR_HepG2_p53Act_72hr: Apredica 72-hour HepG2 Assay for p53 Activation (AID 2282923).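 Also: average cellular p53 protein immunofluorescence intensity in HepG2 cells.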 Particulars: high-content imaging, actives raise or lower the signal. The method in brief: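 Fixed-cell p53 staining (sheep primary, Cy5 secondary) measured by fluorescence imaging following 72 hr treatment at 0.39–200 uM in 0.5% DMSO; DMSO served as negative control and baseline.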
Assay [9] is described as follows: APR_HepG2_MitoMass_72hr: Apredica 72-hour HepG2 Assay for Mitochondrial Mass (AID 2282924).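 Also: MitoTracker Red CMXRos stain intensity per cell imaged as mitochondrial mass.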 Particulars: high-content imaging, actives raise or lower the signal. The method, boiled down:
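Read-out: MitoTracker Red fluorescence intensity from automated imaging (20x, six fields per well) in human HepG2 liver cells. Dosing ran 72 hr, 0.39–200 uM, 0.5% DMSO; bidirectional curve fitting versus DMSO baseline.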

Assay [10] can be described thus: APR_HepG2_NuclearSize_72hr: Apredica 72-hour HepG2 Assay for Nuclear Size (AID 2282925). As to conditions: high-content imaging, actives raise or lower the signal. The method in brief:
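Read-out: nuclear diameter from Hoechst 33342 images (ArrayScan, 20x, six fields/well), via cell-cycle image analysis. HepG2 were dosed 0.39–200 uM for 72 hr in 0.5% DMSO. Bidirectional fit relative to DMSO.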

Assay [11] can be described thus: ATG_CRE_CIS: Attagene CIS-FACTORIAL HepG2 Assay for human cAMP Responsive Element (CRE) binding protein 3 (AID 2282926). Particulars: HepG2 CRE cis-reporter, Attagene multiplexed mRNA; actives raise or lower the signal. The method, boiled down:
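Liver-derived HepG2, transfected with a CRE-containing reporter panel, exposed 24 h; transcript levels sized and quantified by capillary electrophoresis of labelled amplicons; signal changes either way referenced to vehicle.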

The target of assay [12] is CCAAT/enhancer-binding protein beta (Homo sapiens) (UniProt P17676). The experiment in a line: ATG_C_EBP_CIS: Attagene CIS-FACTORIAL HepG2 Assay for human CCAAT/Enhancer Binding Protein (C/EBP) beta (AID 2282927). As to conditions: HepG2 Attagene cis-factorial transcription factor reporter; actives raise or lower the signal. The method in brief: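 Transiently transfected HepG2 (MRTU library, endogenous TF-driven promoters); 24 h dosing; total RNA → oligo(dT) RT → PCR → 6-FAM primer extension → HpaI digest → CE; fit bidirectionally vs DMSO.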

Assay [13] is described as follows: ATG_CMV_CIS: Attagene CIS-FACTORIAL HepG2 Assay for human CMV (Internal Marker) (AID 2282928).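 Also: endpoint acts as a background internal control marker rather than a target.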 Particulars: HepG2 CMV promoter reporter, transcription factor profiling; actives raise or lower the signal. The method, boiled down: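 Fluorescence intensity of RT-PCR-derived reporter fragments, resolved by capillary electrophoresis, gives the signal. HepG2 liver cells bearing transfected cis-element reporters were treated 24 h; activity in either direction was fit relative to DMSO-treated controls.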

Assay [14] is described as follows: ATG_AP_1_CIS: Attagene CIS-FACTORIAL HepG2 Assay for human Activator Protein 1 (AP-1) (AID 2282931). Particulars: HepG2 Attagene cis-factorial AP-1 reporter mRNA; actives raise or lower the signal. The method, boiled down: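 Reporter transcripts were measured 24 h after dosing by RT-PCR and capillary electrophoresis of fluorescent fragments. Cells: HepG2 carrying transfected cis-regulated reporter constructs reading endogenous factor activity. Gain or loss fitted against DMSO.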

A short description of assay [15]: ATG_AP_2_CIS: Attagene CIS-FACTORIAL HepG2 Assay for human Activator Protein 2 (AP-2) (AID 2282932). Particulars: HepG2 AP-2 cis-reporter, Attagene transcription factor profiling; actives raise or lower the signal. The method in brief: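 Read-out: fluorescent reporter mRNA via RT-PCR and capillary electrophoresis, 24 h post-dose in transiently transfected HepG2. Endogenous factors drive cis-promoter reporters; gain or loss of signal fitted bidirectionally against DMSO.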

A short description of assay [16]: ATG_BRE_CIS: Attagene CIS-FACTORIAL HepG2 Assay for human Bone Morphogenetic Protein (BMP) Response Element (BRE) (AID 2282933). As to conditions: HepG2 BMP response element reporter, Attagene transcription factor profiling; actives raise or lower the signal. The method, boiled down: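 Gain- or loss-of-signal was derived by bidirectional fitting against DMSO controls. The signal came from reporter mRNA, measured by RT-PCR and capillary electrophoresis, in HepG2 cells transiently carrying multiple reporter units and dosed for 24 h.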

Assay [17] in a line: APR_HepG2_CellLoss_72hr: Apredica 72-hour HepG2 Assay for Cell Loss (AID 2282915). Particulars: high-content imaging. The method, boiled down: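 HepG2 cells exposed 72 h to compound at 0.39–200 uM (10 concentrations, duplicate) in 0.5% DMSO. Fixed with 3.7% formaldehyde and Hoechst 33342-stained. Imaged at 20x; nuclear count gives cell number, fitted bidirectionally versus DMSO.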

Assay [18] can be described thus: ATG_DR4_LXR_CIS: Attagene CIS-FACTORIAL HepG2 Assay for human Liver X Receptor (LXR), DR4 submotif (AID 2282929). As to conditions: HepG2 Attagene DR4 cis-reporter, mRNA transcription; actives raise or lower the signal. The method, boiled down:
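Readout: reporter transcript fluorescence after RT-PCR and capillary electrophoresis, fitted bidirectionally against DMSO controls. Human HepG2 liver cells carried transiently transfected multiplexed reporter constructs; endogenous transcription factor activity measured 24 h post-dosing.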

Assay [19] deals with Aryl hydrocarbon receptor (Homo sapiens) (UniProt P35869). The experiment in a line: ATG_Ahr_CIS: Attagene CIS-FACTORIAL HepG2 Assay for human Aryl Hydrocarbon Receptor (Ahr) (AID 2282930). Particulars: HepG2 AhR cis-factorial reporter transcription; actives raise or lower the signal. The method in brief: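 Read-out: reporter mRNA quantified by RT-PCR with fluorescent primer extension and capillary electrophoresis. Human HepG2 liver cells carried transfected cis-promoter reporter units and were exposed to chemical for 24 h; gain or loss fitted relative to DMSO.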

The target in assay [20] is Retinoic acid receptor alpha (Homo sapiens) (UniProt P10276). The assay can be described thus: ATG_DR5_RAR_CIS: Attagene CIS-FACTORIAL HepG2 Assay for human Retinoic Acid Receptor Alpha (RARE), DR5 submotif (AID 2282934). Particulars: HepG2 Attagene cis-factorial RARE DR5 reporter, mRNA; actives raise or lower the signal. The method in brief:
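Read-out: DR5-driven reporter transcript measured by RT-PCR, 6-FAM primer extension, HpaI digest and capillary electrophoresis. Human HepG2 liver cells carry transiently transfected cis-element reporter constructs; dosing lasts 24 h. Gain or loss of signal fitted against DMSO baseline.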

Sequence of CCAAT/enhancer-binding protein beta (Homo sapiens) (P17676 whole entry, looked up): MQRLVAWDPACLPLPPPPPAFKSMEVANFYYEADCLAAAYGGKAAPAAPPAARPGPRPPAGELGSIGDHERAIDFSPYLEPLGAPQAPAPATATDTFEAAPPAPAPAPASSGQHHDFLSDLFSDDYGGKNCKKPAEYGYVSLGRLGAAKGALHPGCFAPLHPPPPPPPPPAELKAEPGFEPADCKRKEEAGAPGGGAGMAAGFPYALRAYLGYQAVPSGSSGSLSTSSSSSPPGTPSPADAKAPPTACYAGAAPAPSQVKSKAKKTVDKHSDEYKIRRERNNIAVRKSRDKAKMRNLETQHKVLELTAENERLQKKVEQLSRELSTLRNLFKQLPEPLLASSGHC
Sequence of Aryl hydrocarbon receptor (Homo sapiens) (P35869 whole entry, looked up): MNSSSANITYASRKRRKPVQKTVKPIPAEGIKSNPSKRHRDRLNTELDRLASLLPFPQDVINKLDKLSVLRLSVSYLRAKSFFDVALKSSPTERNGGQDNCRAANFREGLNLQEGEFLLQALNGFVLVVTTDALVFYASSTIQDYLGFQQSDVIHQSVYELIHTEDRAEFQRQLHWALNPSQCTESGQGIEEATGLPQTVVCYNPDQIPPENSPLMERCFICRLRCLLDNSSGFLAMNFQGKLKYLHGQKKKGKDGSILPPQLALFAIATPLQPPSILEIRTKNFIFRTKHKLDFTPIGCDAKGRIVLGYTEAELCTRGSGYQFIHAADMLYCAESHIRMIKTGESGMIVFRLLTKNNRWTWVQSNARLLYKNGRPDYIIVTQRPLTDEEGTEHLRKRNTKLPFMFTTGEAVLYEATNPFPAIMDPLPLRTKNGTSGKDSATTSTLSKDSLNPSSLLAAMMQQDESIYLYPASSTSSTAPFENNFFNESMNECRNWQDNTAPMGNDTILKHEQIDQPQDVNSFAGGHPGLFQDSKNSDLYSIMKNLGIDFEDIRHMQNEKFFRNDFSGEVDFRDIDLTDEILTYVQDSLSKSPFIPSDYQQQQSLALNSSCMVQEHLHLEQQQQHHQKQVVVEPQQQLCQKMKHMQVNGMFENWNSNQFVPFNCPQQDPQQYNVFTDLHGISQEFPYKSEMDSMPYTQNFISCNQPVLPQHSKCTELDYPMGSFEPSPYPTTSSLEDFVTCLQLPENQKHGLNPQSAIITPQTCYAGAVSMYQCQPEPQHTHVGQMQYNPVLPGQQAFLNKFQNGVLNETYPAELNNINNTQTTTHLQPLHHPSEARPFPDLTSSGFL
Sequence of Retinoic acid receptor alpha (Homo sapiens) (P10276 whole entry, looked up): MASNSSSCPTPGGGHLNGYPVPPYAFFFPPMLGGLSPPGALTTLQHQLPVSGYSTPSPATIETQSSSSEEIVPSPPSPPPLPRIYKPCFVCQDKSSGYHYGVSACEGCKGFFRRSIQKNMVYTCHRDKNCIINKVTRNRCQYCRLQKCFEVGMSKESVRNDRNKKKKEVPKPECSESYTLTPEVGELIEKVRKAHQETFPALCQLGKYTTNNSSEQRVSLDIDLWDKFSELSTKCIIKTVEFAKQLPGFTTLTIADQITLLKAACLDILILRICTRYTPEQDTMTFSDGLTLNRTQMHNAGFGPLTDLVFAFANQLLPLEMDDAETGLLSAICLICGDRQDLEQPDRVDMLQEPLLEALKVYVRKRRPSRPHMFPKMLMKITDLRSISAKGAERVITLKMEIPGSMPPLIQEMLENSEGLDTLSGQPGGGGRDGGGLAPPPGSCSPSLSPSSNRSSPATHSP

For `Oc1cc(Cl)ccc1Oc1ccc(Cl)cc1Cl`, the AC50 in assay [1] was 24.4 µM (active) and 34.3 µM (active); in assay [2], 35 µM (active); in assay [3] it was 27.9 µM (active); in assay [4] it was 98.6 µM (active) and 71.5 µM (active); in assay [5], 27.9 µM (active) and 45.5 µM (active); in assay [6], 49.2 µM (active). Moreover, the AC50 in [8] was 14.9 µM (active) and 16.3 µM (active); in assay [9], 170 µM (active); in [10], 36.8 µM (active); in assay [11] it was 8.07 µM (active) [middle of 4 runs]; in [12], 20.5 µM (active); in assay [13], 8.95 µM (active) [middle of 5 runs]. In addition, the AC50 in [14] was 8.94 µM (active) [middle of 5 runs]; in [15], 20.7 µM (active); in [16], 7.15 µM (active) [middle of 6 runs]. Besides, the result in [1], in [2], in assay [3], in assay [4], in assay [5] and in assay [6] was inactive. In addition, the result in [7], in [8], in [9], in assay [10], in assay [11] and in assay [12] was inactive. Further, the call in assay [13], in [14], in assay [15] and in assay [16] was inactive.

On to `O=C1c2ccccc2C(=O)N1SC(Cl)(Cl)Cl`, for which the values for the AC50 in [17] and in [2] were 30.8 µM (active) and 10.4 µM (active), respectively. Moreover, the result in assay [1], in assay [3], in assay [4], in [5], in assay [6] and in [7] was inactive. The compound was called inactive in assay [8], in [9], in [10], in [11], in assay [12] and in assay [13]. For the same compound, the result in [18], in assay [19], in assay [14], in assay [15], in assay [16] and in [20] was inactive.

For the compound `O=S1OCC2C(CO1)C1(Cl)C(Cl)=C(Cl)C2(Cl)C1(Cl)Cl` (configuration not stated), the AC50 in [17] is 100 µM (active); in [4], 117 µM (active). In addition, the outcome in [1], in assay [2], in assay [3], in assay [5], in assay [6] and in [7] was inactive. Moreover, the result in assay [8], in assay [9], in assay [10], in [11], in assay [12] and in [13] was inactive. The result in assay [14], in assay [15], in assay [16] and in assay [20] was inactive.

Consider `CC1(c2ccc(Oc3ccccc3)cc2)OC(=O)N(Nc2ccccc2)C1=O` (configuration not stated), for which the AC50 in assay [17] is 32.6 µM (active); in assay [5], 93.2 µM (active); in [8], 121 µM (active); in [11] it was 1.3 µM (active); in [16] it was 1.14 µM (active). The compound was classed as inactive in assay [1], in [2], in assay [3], in assay [4], in [6] and in [7]. Also, the result in assay [9], in assay [10], in assay [12], in assay [13], in [18] and in assay [14] was inactive. The outcome in [15] and in assay [20] was inactive.

As for `COC(=O)c1ccccc1CS(=O)(=O)NC(=O)Nc1nc(OC)cc(OC)n1`, the result in [1], in [2], in assay [3], in [4], in [5] and in assay [6] was inactive. For the same compound, the compound was called inactive in assay [7], in assay [8], in [9], in assay [10], in assay [11] and in [12]. Further, the compound was called inactive in assay [13], in assay [18], in [19], in [14], in assay [15] and in assay [16]. For the same compound, in [20], the call was inactive.
